Data as given in PubChem BioAssay (NCATS).
Several values for one entry are separate records, joined by “and”; a condition that tells them apart may be missing. Equal values may be shown once. Inconclusive results are not listed. Some compounds were tested as several samples or in several runs, with calls that do not always agree. Activity calls are given as the source filed them. Unless noted, calls come from the whole dose curve; as a rule, active = well fitted curve in the direction sought with a large enough effect; inconclusive = small, poorly fitted or top-dose-only effect, or another doubt; inactive = no such curve, though single readings can be large; an effect the other way counts as inactive or inconclusive.

Assays:
[1] = Cellular Toxicity (caspase-3) HepG2 (AID 654);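 note: cells exposed to compound for 16 hours before reading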
Outline: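 HepG2 cells (1500/well) in complete medium were treated with compounds for 16 hr at 37 °C. Caspase-3/7 activity was then read as luminescence from peptide-aminoluciferin cleavage. AC50 came from Hill fits, normalized to DMSO and 100 uM tamoxifen.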

[2] = Cellular Toxicity (caspase-3) Jurkat (AID 655);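 note: cells exposed to compound for 16 h at 37 °C before reading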; note: potency is the fitted concentration of half-maximal effect
Outline: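 Luminescent caspase-3/7 readout (aminoluciferin substrate cleavage) in human T-cell leukemia Jurkat cells after 16 hr compound exposure. Concentration-response normalized to DMSO and 100 uM tamoxifen; AC50 by standard Hill equation.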

[3] = Cellular Toxicity (caspase-3) HUV-EC-C (AID 656)
Outline: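 Luminescent caspase-3/7 activation (aminoluciferin substrate cleavage) in HUV-EC-C cells after 16 hr compound exposure, 37°C. Signal normalized to DMSO basal and 100 uM tamoxifen as 100%; AC50 from concentration-response fitted with the Hill equation.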

[4] = Cellular Toxicity (caspase-3) BJ (AID 658)
Outline: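 Luminescent aminoluciferin-substrate cleavage reports caspase 3/7 activity in normal human BJ fibroblasts after 16 hr compound exposure at 37 °C. Normalized to DMSO (basal) and 10 uM staurosporine (100%); AC50 from Hill fit of concentration-response.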

[5] = Cellular Toxicity (caspase-3) MRC-5 (AID 659)
Outline: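 Luminescence from caspase-cleaved aminoluciferin substrate (Caspase-Glo 3/7, 1 hr RT) reports caspase 3/7 activity in MRC-5 lung fibroblasts after 16 hr compound exposure. Normalized to DMSO basal and 10 uM staurosporine as 100%; AC50 from Hill fits.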

[6] = Cellular Toxicity (caspase-3) Mesangial (AID 660);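 note: cells exposed to compound for 16 h before the caspase read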
Outline: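 Human renal glomerular mesangial cells (1000/well) were treated with compounds for 16 h at 37 °C in complete medium, then caspase 3/7 activity was read by Caspase-Glo luminescence. Data were normalized to DMSO and 100 uM tamoxifen; AC50 from Hill fits.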

[7] = Cellular Toxicity (caspase-3) SK-N-SH (AID 661)
Outline: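 SK-N-SH human neuroblastoma cells (1500/well) were treated with compounds for 16 hr at 37 °C in complete medium; caspase 3/7 activity was read by Caspase-Glo luminescence. AC50 came from Hill fits of data normalized to DMSO and 10 uM staurosporine.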

[8] = Cellular Toxicity (caspase-3) Hek293 (AID 664);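 note: cells exposed to compound for 16 h at 37 °C before readout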
Outline: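 HEK293 cells were exposed to compounds in complete medium for 16 hr at 37 °C, then caspase-3/7 activity was read by Caspase-Glo 3/7 luminescence after 20 min at room temperature. Data normalized to DMSO and 100 uM tamoxifen; AC50 from Hill fits.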

[9] = Cellular Toxicity (caspase-3) N2a (AID 665);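 note: compound exposure lasted 16 h at 37 °C before readout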
Outline: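 Mouse N2a neuroblastoma cells (1500/well) were treated with compounds for 16 h at 37 °C, then caspase-3/7 activity was read by Caspase-Glo luminescence after 1 h at room temperature. Data were normalized to DMSO and 10 uM staurosporine; AC50 from Hill fits.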

[10] = Cellular Toxicity (caspase-3) NIH 3T3 (AID 666); note: potency is the fitted concentration of half-maximal effect
Outline: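 Mouse NIH 3T3 fibroblasts (1000 cells/well) were treated with compound for 16 hr at 37°C in complete medium; caspase-3/7 activity was read by Caspase-Glo luminescence. Normalized to DMSO and 100 uM tamoxifen; AC50 from Hill fits.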

[11] = molecular target: Cytochrome P450 3A4 (Homo sapiens) (UniProt P08684); assay: qHTS Assay for Inhibitors and Substrates of Cytochrome P450 3A4 (AID 884); note: nearly all actives have a fitted effect of over 50% in size; note: potency is the fitted concentration of half-maximal effect
Cytochrome P450 3A4 (Homo sapiens), sequence (P08684 whole entry, looked up): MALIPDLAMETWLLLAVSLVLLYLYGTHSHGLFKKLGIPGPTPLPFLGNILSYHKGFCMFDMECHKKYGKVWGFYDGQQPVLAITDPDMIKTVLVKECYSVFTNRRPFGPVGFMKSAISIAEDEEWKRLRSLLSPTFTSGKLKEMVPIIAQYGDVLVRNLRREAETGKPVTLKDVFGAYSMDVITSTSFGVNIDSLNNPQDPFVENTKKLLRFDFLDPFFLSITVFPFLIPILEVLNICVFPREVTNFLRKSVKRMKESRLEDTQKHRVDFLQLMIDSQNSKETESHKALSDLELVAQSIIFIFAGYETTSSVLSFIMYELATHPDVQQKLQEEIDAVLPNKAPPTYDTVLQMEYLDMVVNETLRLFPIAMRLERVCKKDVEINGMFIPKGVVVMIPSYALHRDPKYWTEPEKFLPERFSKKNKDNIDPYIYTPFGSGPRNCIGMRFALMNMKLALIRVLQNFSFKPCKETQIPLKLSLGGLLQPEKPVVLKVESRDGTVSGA
Outline: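 20 nM human CYP3A4 with 25 uM Luciferin-PPXE (at KM) in 200 mM KPO4, preincubated 10 min with compound; NADPH regeneration started a 60 min RT reaction. Luciferin detected by luminescence, normalized to 57 uM ketoconazole as full inhibition.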

[12] = Cellular Toxicity (caspase-3) Renal Proximal Tubule (AID 667);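 note: cells exposed to compound for 16 hours at 37 °C before detection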
Outline: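 Luminescent caspase 3/7 signal from peptide-aminoluciferin cleavage measures apoptosis in freshly isolated rat kidney proximal tubule cells after 16 h compound exposure. Concentration-response data are normalized to DMSO and 10 uM staurosporine, and AC50 values come from Hill equation fits.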

[13] = Confirmation and Secondary Assay for Modulators of Hemoglobin Beta Chain Splicing at IVS2 654 locus (AID 910);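 note: per-well total GFP intensity by laser scanning cytometry after 2-day treatment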
Outline: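 HeLa cells stably carrying EGFP interrupted by mutant beta-globin IVS2-654 intron (CMV-driven) were treated with compound for 2 days at 37C; corrected splicing was scored as total peak GFP intensity per well (488 nm excitation, 500-520 nm emission).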

[14] = molecular target: Guanine nucleotide-binding protein G(i) subunit alpha-1 (Homo sapiens) (UniProt P63096); assay: qHTS Assay for Inhibitors of RGS12 GoLoco Motif Activity (Green Fluorophore) (AID 879);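 note: negative values mean loss of peptide binding seen as reduced polarization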
Guanine nucleotide-binding protein G(i) subunit alpha-1 (Homo sapiens), sequence (P63096 whole entry, looked up): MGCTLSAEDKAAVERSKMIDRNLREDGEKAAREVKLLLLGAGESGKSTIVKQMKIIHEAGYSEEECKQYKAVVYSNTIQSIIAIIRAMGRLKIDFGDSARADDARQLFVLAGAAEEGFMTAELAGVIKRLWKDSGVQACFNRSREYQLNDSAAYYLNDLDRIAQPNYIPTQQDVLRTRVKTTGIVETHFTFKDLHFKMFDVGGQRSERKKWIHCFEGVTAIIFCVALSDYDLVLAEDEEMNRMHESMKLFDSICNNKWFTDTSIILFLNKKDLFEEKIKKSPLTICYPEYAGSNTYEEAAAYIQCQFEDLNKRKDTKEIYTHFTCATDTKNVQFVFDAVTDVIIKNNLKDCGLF
Outline: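 Fluorescence polarization assay: 50 nM Gαi1 with 10 nM FITC-labeled RGS12 GoLoco peptide in 10 mM Tris pH 7.5, 150 mM NaCl, 0.1 mM GDP, 0.05% NP40, 10 min at room temperature with compound.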

[15] = molecular target: Cytochrome P450 2C9 (Homo sapiens) (UniProt P11712); assay: qHTS Assay for Inhibitors and Substrates of Cytochrome P450 2C9 (AID 883); note: nearly all actives have a fitted effect of over 60% in size; note: potency is the fitted concentration of half-maximal effect
Cytochrome P450 2C9 (Homo sapiens), sequence (P11712 whole entry, looked up): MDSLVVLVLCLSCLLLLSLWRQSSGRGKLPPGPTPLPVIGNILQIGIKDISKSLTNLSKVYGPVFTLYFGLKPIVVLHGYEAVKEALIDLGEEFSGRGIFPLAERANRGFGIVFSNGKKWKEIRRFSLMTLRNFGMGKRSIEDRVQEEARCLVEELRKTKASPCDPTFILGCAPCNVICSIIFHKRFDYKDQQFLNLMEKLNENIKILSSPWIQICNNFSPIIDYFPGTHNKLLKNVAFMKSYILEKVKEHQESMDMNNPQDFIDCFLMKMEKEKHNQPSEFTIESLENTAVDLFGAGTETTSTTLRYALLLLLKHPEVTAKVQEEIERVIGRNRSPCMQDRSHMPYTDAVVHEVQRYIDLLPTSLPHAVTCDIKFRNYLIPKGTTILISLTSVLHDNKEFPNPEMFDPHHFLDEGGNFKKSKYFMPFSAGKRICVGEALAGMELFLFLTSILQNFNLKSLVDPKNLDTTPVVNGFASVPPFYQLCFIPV
Outline: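 Human CYP2C9 (10nM) hydroxylated Luciferin-H (100uM, at its KM) to luciferin in 25mM KPO4. Compound was preincubated 10 min at 37C, then NADPH regeneration started a 60 min reaction at 37C. Luminescence was read after detection reagent, normalized to 57uM sulphaphenazole.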

[16] = molecular target: Cytochrome P450 3A4 (Homo sapiens) (UniProt P08684); assay: qHTS Assay for Activators of Cytochrome P450 3A4 (AID 885); note: nearly all actives have a fitted effect of over 65% in size; note: potency is the fitted concentration of half-maximal effect
Outline: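 Human CYP3A4 (20 nM) with Luciferin-PPXE at 25 uM (its KM) in 200 mM KPO4; 10 min compound preincubation, then NADPH regeneration and 60 min reaction at RT. Luciferin read by luminescence; normalized to 57 uM ketoconazole full inhibition.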

[17] = molecular target: Cytochrome P450 2D6 (Homo sapiens) (UniProt P10635); assay: qHTS Assay for Inhibitors and Substrates of Cytochrome P450 2D6 (AID 891); note: nearly all actives have a fitted effect of over 60% in size; note: potency is the fitted concentration of half-maximal effect
Cytochrome P450 2D6 (Homo sapiens), sequence (P10635 whole entry, looked up): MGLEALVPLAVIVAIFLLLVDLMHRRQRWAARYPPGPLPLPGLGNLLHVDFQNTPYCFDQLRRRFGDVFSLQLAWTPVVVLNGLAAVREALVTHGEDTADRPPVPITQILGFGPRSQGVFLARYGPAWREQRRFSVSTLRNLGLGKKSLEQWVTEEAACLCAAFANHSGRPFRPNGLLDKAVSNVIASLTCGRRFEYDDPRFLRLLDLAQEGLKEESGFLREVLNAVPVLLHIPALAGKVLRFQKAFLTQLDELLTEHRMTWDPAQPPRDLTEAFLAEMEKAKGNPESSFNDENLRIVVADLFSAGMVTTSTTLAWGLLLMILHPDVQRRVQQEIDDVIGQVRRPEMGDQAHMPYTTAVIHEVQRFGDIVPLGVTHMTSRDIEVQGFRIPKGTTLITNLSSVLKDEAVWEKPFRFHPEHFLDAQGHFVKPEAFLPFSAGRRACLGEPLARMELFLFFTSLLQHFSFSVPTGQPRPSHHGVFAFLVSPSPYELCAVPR
Outline: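 Human CYP2D6 (5 nM) with 30 uM Luciferin-ME EGE (at Km) in 100 mM KPO4, compound preincubated 10 min, then NADPH regeneration system for 60 min at room temperature. Luciferin read by luminescence; normalized to 1.43 uM quinidine.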

[18] = molecular target: Cytochrome P450 2C19 (Homo sapiens) (UniProt P33261); assay: qHTS Assay for Inhibitors and Substrates of Cytochrome P450 2C19 (AID 899); note: nearly all actives have a fitted effect of over 60% in size; note: potency is the fitted concentration of half-maximal effect
Cytochrome P450 2C19 (Homo sapiens), sequence (P33261 whole entry, looked up): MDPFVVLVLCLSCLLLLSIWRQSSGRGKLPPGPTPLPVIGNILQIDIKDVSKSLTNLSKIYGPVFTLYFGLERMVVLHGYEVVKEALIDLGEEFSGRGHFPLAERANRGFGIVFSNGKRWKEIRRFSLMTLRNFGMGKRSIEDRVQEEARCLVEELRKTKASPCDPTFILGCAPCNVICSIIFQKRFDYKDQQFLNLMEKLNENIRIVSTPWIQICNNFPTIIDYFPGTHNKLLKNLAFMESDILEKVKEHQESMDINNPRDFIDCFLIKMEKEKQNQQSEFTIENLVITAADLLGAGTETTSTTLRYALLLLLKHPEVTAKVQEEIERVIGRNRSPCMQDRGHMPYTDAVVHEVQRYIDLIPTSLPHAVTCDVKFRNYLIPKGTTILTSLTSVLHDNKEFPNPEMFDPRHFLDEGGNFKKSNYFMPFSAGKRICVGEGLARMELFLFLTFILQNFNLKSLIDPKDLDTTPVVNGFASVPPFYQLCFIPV
Outline: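 Human CYP2C19 (5nM) with Luciferin-H EGE at 10uM (its KM) in 50mM KPO4 was preincubated with compound for 10 min at 37C. NADPH regeneration started a 60 min 37C reaction. Luciferin was read by luminescence, normalized to 57uM ketoconazole.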

[19] = qHTS Assay for Identification of Small Molecule Agonists for Thrombopoietin (TPO) Signaling Pathway (AID 917)
Outline: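 Activators of TPO signaling were sought in murine Ba/F3 cells transfected with the human receptor, using a luciferase gene driven by the Glycoprotein IIb promoter; 24-hr compound exposure at 37 C alongside 26 pM TPO, in IL-3-free medium.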

[20] = qHTS Assay for Identification of Small Molecule Antagonists for NFkB Signaling Pathway (AID 895; active = well fitted inhibition curve with a large enough effect in the signal ratio, with a control signal flat, not every such curve was filed as active; the % refers to the signal ratio)
Outline: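 NFkB-bla ME-180 cervical carcinoma cells with beta-lactamase reporter under NFkB response element; compounds added, then TNF alpha at 10 pM final (EC50), 5 h at 37 C. LiveBLAzer substrate 2 h, room temperature; emission 460/530 nm at 405 nm excitation.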

Measured: Potency

O=C(Oc1ccccc1)c1ccccc1O
inactive: [1] | [2] | [3] | [4] | [5] | [6] | [7] | [8] | [9] | [10] | [11]

Cc1cc(C(C)(C)C)c(O)c(C(C)(C)C)c1
not listed: [8] | [14] | [15] | [16] | [17] | [18] | [19] | [20]
inactive: all other assays above

CCCC(=O)c1cc(O)c(O)cc1O
not listed: [13] | [14] | [15] | [16] | [17] | [18] | [19] | [20]
inactive: all other assays above

COc1cc(C=O)ccc1O
not listed: [13] | [14] | [15] | [16] | [17] | [18] | [19] | [20]
inactive: all other assays above

Brc1ccccc1-c1ccccc1
not listed: [13] | [14] | [15] | [16] | [17] | [18] | [19] | [20]
inactive: all other assays above

Cn1cnc2c(NCc3ccccc3)nc(NCCO)nc21
active: [17] 3.16 µM and 1.26 µM
inactive: [14] | [15] | [16] | [18] | [19]

CC(C)(C)c1ccc(O)c(O)c1
inactive: [1] | [2] | [3] | [4] | [5] | [6] | [7] | [8] | [9] | [12] | [11]

Nc1cccc2c(N)cccc12
inactive: [1] | [2] | [3] | [4] | [5] | [6] | [7] | [8] | [9] | [10] | [12]

C1=CC2C3C=CC(C3)C2C1 (configuration not stated)
not listed: [13] | [14] | [15] | [16] | [17] | [18] | [19] | [20]
inactive: all other assays above

CC(C)C(C)(C)C(C)(C)C(C)(C)S
not listed: [13] | [14] | [15] | [16] | [17] | [18] | [19] | [20]
inactive: all other assays above

CC(=O)OC/C=C(C)/C=C/C=C(C)/C=C/C1=C(C)CCCC1(C)C
inactive: [1] | [2] | [3] | [4] | [5] | [6] | [7] | [9] | [10] | [12] | [13]

Nc1c2ccccc2nc2ccccc12
active: [2] 31.6 µM | [10] 39.8 µM
inactive: [3] | [5] | [6] | [12] | [13]

O=C(NO)c1ccccc1
not listed: [13] | [14] | [15] | [16] | [17] | [18] | [19] | [20]
inactive: all other assays above

c1ccc2occc2c1
not listed: [13] | [14] | [15] | [16] | [17] | [18] | [19] | [20]
inactive: all other assays above

Oc1ccccc1
not listed: [13] | [14] | [15] | [16] | [17] | [18] | [19] | [20]
inactive: all other assays above

CCCCCCCCCCCCCCCC[n+]1ccccc1
inactive: [3] | [6] | [8] | [10] | [12]

Nc1ccc(O)cc1
inactive: [1] | [2] | [3] | [4] | [5] | [6] | [7] | [8] | [9] | [10]

Cc1ccc(O)cc1
not listed: [11] | [14] | [15] | [16] | [17] | [18] | [19] | [20]
inactive: all other assays above

CC(C)(c1ccc(O)cc1)c1ccc(O)cc1
not listed: [11] | [13] | [14] | [15] | [17] | [18] | [19] | [20]
inactive: all other assays above

CCCCC(CC)COC(=O)c1ccccc1C(=O)O (configuration not stated)
not listed: [13] | [14] | [15] | [16] | [17] | [18] | [19] | [20]
inactive: all other assays above

O=C(c1ccccc1)c1ccccc1
inactive: [1] | [2] | [3] | [4] | [5] | [6] | [7] | [8] | [9] | [10] | [12]

OCc1c[nH]c2ccccc12
not listed: [14] | [15] | [16] | [17] | [18] | [19] | [20]
inactive: all other assays above

CN(C(=O)C(Cl)Cl)c1ccc(OC(=O)c2ccco2)cc1
inactive: [11]

Nc1ncnc2nc[nH]c12
inactive: [11] | [13]

O=[N+]([O-])c1ccc(-c2nc(-c3ccc(F)cc3)c(-c3ccncc3)[nH]2)cc1
inactive: [14] | [16]
active: [11] 0.158 µM

C[N+](C)(C)CCO
active: [11] 31.6 µM
inactive: [14] | [13] | [19]

CCOC(=O)NNc1nncc2ccccc12
inactive: [11] | [13]

O=C(O)/C=C(\CC(=O)O)C(=O)O
inactive: [11] | [13]

CC(NCCC(c1ccccc1)c1ccccc1)c1ccccc1 (configuration not stated)
inactive: [13]

C[C@@H](C1=C(CCN(C)C)Cc2ccccc21)c1ccccn1
active: [15] 0.501 µM | [18] 2.51 µM

CC(=O)OCC[N+](C)(C)C
inactive: [11] | [13]

O=C1NC(c2cccc([N+](=O)[O-])c2)=CCN1c1ccccc1O
inactive and 6.31 µM (active): [18]
inactive: [14] | [15] | [17] | [19]

CN(C)c1cc2c(Nc3ccc4c(cnn4Cc4ccccc4)c3)ncnc2cn1
active: [11] 5.01 µM
inactive: [14] | [16]

C1N2CN3CN1CN(C2)C3
inactive: [11] | [13]

COC(=O)c1c(Cl)c(Cl)c(C(=O)OC)c(Cl)c1Cl
inactive: [11] | [13]

CCN(CC)CCOc1ccc(/C(=C(\Cl)c2ccccc2)c2ccccc2)cc1
active: [17] 5.01 µM
inactive: [15] | [11] | [13]

Cc1ccc2c(Cl)cc(Cl)c(O)c2n1
inactive: [11] | [13]

CC(C)N(CCC(=O)c1ccc2ccccc2c1)Cc1ccccc1
active: [17] 2 µM
inactive: [14] | [16]

COc1ccccc1N1CCN(CCN2C(=O)CC3(CCCC3)CC2=O)CC1
inactive: [14] | [16]

Cc1nn(-c2ccccc2)c(C)c1/C=N/N1CCN(Cc2ccccc2)CC1
inactive: [11]
active: [16] 10 µM

OC(CCCN1CCCCC1)(c1ccccc1)c1ccccc1
active: [17] 0.126 µM

Brc1ccc([C@H]2CN3CCSC3=N2)cc1
inactive: [14] | [16]

NC(N)=NCCCCN=C(N)N
inactive: [14] | [20] | [13] | [19]

O=C(O)Cc1ccc(OCCNC[C@H](O)c2ccccc2)cc1
inactive: [11]
